Source: PubChem
Dicer processing: inhibitors of human Dicer processing of pre-microRNA. cat-ELCCA pre-miR-21 Dicer processing, chemiluminescence; stronger effect = higher value. Q9UPY3. z-score at 25 µM. actives 6% (n = 47,000); in the data active = z-score above about 3, passing the limit was not always enough;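 also: higher signal means more uncleaved substrate so more Dicer inhibition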
Of the large screens only hits and unclear results are named; the others gave an inactive call. Shown is part of a subset that was picked to be rich in hits.

CCOC(=O)c1c(NC(=O)CSc2nc3ccccc3s2)sc2c1CCC2	none
CC1=C(C(=O)OCCOc2ccccc2)C(c2cccs2)C2=C(CCCC2=O)N1 (stereo unspecified)	none
COC(=O)C1=C(C)Nc2nc3ccccc3n2C1c1ccc(F)cc1 (stereo unspecified)	none
CCN(C(=Nc1ccc(Cl)cc1)SC)c1ccccc1	Dicer processing 3.4
CC(=O)Nc1nc2ccccc2n1CCN(C)C	none
CCC(C)Nc1ncnc(N)c1[N+](=O)[O-] (stereo unspecified)	none
Cc1cc(C)c2c(c1)-c1cc(C)nn1C(c1ccccc1O)N2 (stereo unspecified)	none
COc1ccc(CN2CCN(Cc3ccco3)CC2)c(OC)c1	Dicer processing 3.6
Cc1cc2ncc(-c3ccnc(SCc4c(Cl)cccc4Cl)n3)c(C)n2n1	Dicer processing 24.5
COc1ccc(N2CC3CCc4ccccc4C3=N2)cc1 (stereo unspecified)	none
N#Cc1cccnc1N1CCCN(C(=O)Nc2cccs2)CC1	none
N#CC(C#N)C(CC(=O)c1ccccc1)c1ccccc1 (stereo unspecified)	Dicer processing 4.2
CCOc1ccc(-n2nc3ccc(N)cc3n2)cc1	none
c1ccc(-c2nc(N3CCOCC3)c3ccccc3n2)cc1	none
CSC1=NC(C)(C)CCC12C=CC(=O)C=C2	Dicer processing 3.2
O=C(c1ccncc1)N1CCN(C(=O)c2cccs2)CC1	none
COc1cc(C2N3CC4(C)CN2CC(C)(C3)C4)ccc1O (stereo unspecified)	none
Cc1cc(-c2ccccc2)n(-c2cccc3cccnc23)n1	none
Cc1nnc(N2C(=O)c3oc4ccccc4c(=O)c3C2c2ccc(O)cc2)s1 (stereo unspecified)	none
Cc1ccc2nc(SCc3nc(-c4ccc(Br)cc4)no3)[nH]c2c1	none
O=S(=O)(CCO/N=C/c1ccco1)c1ccc(Cl)cc1	none
c1ccc(-c2ccc(C3Nc4cccc5cccc(c45)N3)cc2)cc1	Dicer processing 3.2
COc1ccc(NC(=S)N2N=C3c4ccccc4CCC3C2c2ccc(F)cc2)cc1 (stereo unspecified)	none
O=C1CCc2cc(-c3csc(/N=C/NO)n3)ccc2N1	none
Clc1ccc(/C=N/Nc2ncn[nH]2)cc1	none
Cc1cc(=O)[nH]c(SCC(=O)N2c3ccccc3CCc3ccccc32)n1	none
COc1ccccc1OCc1nc(C#N)c(N2CCN(C)CC2)o1	none
O=C1NN(C(=O)Nc2ccc(Br)cc2)[C@@H](c2ccccc2)[C@@H]1c1ccccc1	none
Clc1ccc(N2CCN(C3=Cc4ccccc4C3)CC2)cc1	none
CC(C)Oc1ccc(C2CC(=O)N(c3ccc(C(=O)O)cc3)C2=O)cc1 (stereo unspecified)	Dicer processing 4.8
NC(=O)CCS(=O)(=O)CCC(N)=O	none
CC(=O)Nc1ccc(S(=O)(=O)Oc2ccccc2Cl)cc1	none
c1ccc(-c2c(-c3ccccc3)n(Cc3ccco3)c3ncn4nc(-c5ccco5)nc4c23)cc1	Dicer processing 5.6
Cn1c(=O)c(-c2ccccc2)c(O)c2ccccc21	none
FC(F)(F)c1cnc(CSc2ccc(Cl)cc2)c(Cl)c1	none
CCCOC(=O)COc1ccc2c(=O)c(Oc3cc(C)c(Cl)c(C)c3)coc2c1	none
CSCCC(NC(=O)c1ccc(C(F)(F)F)cc1)C(=O)NNC(=O)Nc1ccccc1 (stereo unspecified)	none
Nc1n[nH]c(-c2ccccc2)c1Br	none
Cc1ccc(C(=O)CSc2nnc(-c3ccc4ccccc4c3)n2C)cc1	none
CNC(=S)NNC(=O)Cn1ccc(C(F)(F)F)cc1=O	none
O=C(NCCC1=CCCCC1)C1c2ccccc2Oc2ccccc21	none
N[C@@H](CCCC(=O)O)C(=O)O	none
Cc1nc2ccc(NC(=O)Nc3ccccc3)cc2o1	none
CC1CCN(c2nc3ccccc3nc2SCC(=O)NC2CC2)CC1	Dicer processing 3.08
Cn1c2c(c(=O)n(C)c1=O)C(c1ccsc1)C1=C(N2)c2ccccc2C1=O (stereo unspecified)	Dicer processing 7.8
O=S(=O)(c1ccc(Cl)cc1)c1ccc(N=Cc2ccccc2O)cc1Cl	none
Cc1ccnc(NC(c2ccccc2F)c2ccc3cccnc3c2O)c1 (stereo unspecified)	none
CC1=C(C(=O)Nc2cccc(C)n2)C(c2cccc(Br)c2)C2=C(CC(C)(C)CC2=O)N1 (stereo unspecified)	Dicer processing 4.8
Cn1c(=O)n(CC(=O)O)c(=O)c2c1nc1n2CCCN1c1cccc(Cl)c1	none
Cc1c2c(=O)n(-c3ccccc3)[nH]c2cc(=O)n1CCc1c[nH]c2ccccc12	Dicer processing 3
FC(F)(F)c1ccc(-c2n[nH]c(=S)o2)cc1	none
Nc1ncnc2nc(N3CCOCC3)[nH]c12	none
O=C(c1ccccc1)n1cc2c(n1)-c1ccccc1CS2	none
CCCCCCC(=O)c1ccc(Br)cc1	none
Cc1ccnc(NC(c2ccc(C)s2)c2ccc3cccnc3c2O)c1 (stereo unspecified)	none
Cc1ccc(C(=O)CC2(O)C(=O)N(CCc3ccccc3)c3ccc(Cl)cc32)o1 (stereo unspecified)	Dicer processing 5.2
CCn1c(C(C)Oc2ccc(Cl)cc2)n[nH]c1=S (stereo unspecified)	none
C/C(=N\Nc1c(Cl)cc(Cl)cc1Cl)c1oc(C)nc1C	Dicer processing 3.2
Cn1ncc(C(=O)Nc2ccc(Cl)c(Cl)c2)c1[N+](=O)[O-]	none
Cc1nnc(SCc2cc(=O)n3c(nc4ccccc43)[nH]2)s1	none
CC(c1ccccc1)C1CC(=O)N(Cc2ccco2)C1=O (stereo unspecified)	none
CCOC(=O)c1nnn(-c2nonc2N)c1CN1CCCC(C)C1 (stereo unspecified)	none
O=C(Nc1ccc(OC(F)(F)F)cc1Br)c1ccc(Cl)cc1	none
N#C/C(=C\c1ccc(Cl)cc1)S(=O)(=O)Cc1ccco1	none
Nc1ccc(Cl)c(-c2nc3cc(Cl)ccc3o2)c1	none
CCCCNC1=CC(=O)CC(C)(C)C1	none
O=C(Nc1c(C(=O)c2ccccc2)oc2ccccc12)c1ccco1	none
COc1cc(C2C(C#N)=C(N)Oc3c2ccc2ccccc32)cc(Br)c1O (stereo unspecified)	Dicer processing 3.27
Cc1ccsc1CNC(=O)Nc1ccc(OCc2ccccc2)cc1	none
O=C(Nc1ccccc1[N+](=O)[O-])c1ccccc1	none
O=C1/C(=C\c2ccccc2)Sc2ccccc21	none
CCN(CC)CCn1c(NCc2ccc(Br)cc2)nc2ccccc21	none
